This note sets out measurements from PubChem BioAssay (EPA / NIEHS).

As a reminder, the AC50 is the concentration at which the activity in the assay is half-maximal.

The source made the active and inactive calls. How the source made its calls: active means hit-call score of the fitted dose curve at least 0.9, where 1 is the maximum; inactive means score below 0.9.

Read-out in this experiment: Cyclin D1 (CCND1), CCND1 (gene 595)
Nature of the experiment: LTEA_HepaRG_CCND1: Life Technologies and Expression Analysis (LTEA) Assay for Cyclin D1 (CCND1) using HepaRG (AID 2283451).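 On AC50: TaqMan qRT-PCR transcript level normalised to ACTB GAPDH and POLR2A housekeeping genes.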 As to conditions: mRNA level, 48 h; actives raise or lower the signal. How it is done:
LTEA_HepaRG is a cell based, multiplexed-readout assay that uses HepaRG, a human liver cell line, with measurements taken at 48 hours after chemical dosing on a 96-well plate.LTEA_HepaRG_CCND1 is one of 102 assay component(s) measured in the LTEA HepaRG cell culture assay. It is a marker of Cell proliferation, survival, death.Data from the assay component LTEA_HepaRG_CCND1 was analyzed into 1 endpoint. This assay endpoint, LTEA_HepaRG_CCND1, was analyzed with bidirectional fitting relative to DMSO as the negative control and baseline of activity. Using a type of inducible reporter, measures of mRNA induction for gain or loss-of-signal activity can be used to understand regulation of transcription factor activity. To generalize the intended target to other relatable targets, this assay endpoint is annotated to the cell cycle intended target family, where the subfamily is Cell proliferation, survival, death.
A total of 1060 chemcials from the ToxCast library were tested in eight-point concentration-response experiments. Cell culture and cytotoxicity assays were conducted at Thermo Fisher Scientific's Custom Services facility (Madison, WI). A single lot of human HepaRG cells (Thermo Fisher Scientific, Frederick, MD) was used for the cell culture experiments. 96-well format collagen type I coated plates of human HepaRG cells were prepared using established methods. Briefly, cryopreserved HepaRG cells were thawed, plated at a density of approximately 100,000 cells/well in HepaRG Thaw, Plate, and General Purpose media (HPRG770, Thermo Fisher Scientific), and incubated for 48 hours. 0.5% DMSO was selected as vehicle control to balance the requisite need of DMSO in HepaRG cultures to maintain differentiation (for example, baseline metabolism, proportions of hepatocytes vs. cholangiocytes), while enabling further hepatic receptor pathway activation (for example, PXR and CAR) in response to chemical exposure. 48 hours after plating, the culture medium was replaced with HepaRG Serum-Free Incudtion Media. Cells were exposed to each test chemical in duplicate and maintained in CO2 incubators for another 48 hours. Chemical plates were thawed to room temperature and 200x concentrations of treatment groups were prepared. 8-point conentration-reponse curves were made with the highest exposure at 100 uM, followed by half-log dilutions, all in 0.5% DMSO. Each test plate contained variouse controls, induction positive controls (1mM phenobarbital), cytotoxicity positive controls ([…] aflatoxin B1), vehicle controls (0.5% DMSO), and total lysis controls (0.5% DMSO). Cell morphology images were taken using an Essen IncuCyte FLR automated microscope, with six 96-well plates imaged in about 24 minutes. Images were captured and exported and JPEG files. Spent culture media was transfered to black-well plates for the LDH assay, and remaining media was sorted at -80 C for later use. Cells were treated with RLT buffer and frozen until shipped for gene expression analysis. Total RNA was isolated from the cell suspension in 75 uL of Buffer RLT (Qiagen, Germantown, MD 20874) by Quintiles/Expression Analysis (Durham, NC) using a custom isolation procedure. Total RNA from each plate well was transferred to a preamplification plate. Fluidigm's 96.96 Dynamic ArrayTM (Fluidigm, Amsterdam, the Netherlands) technology was used for gene expression analyses by quantitative reverse transcription polymerase chain reaction (qRT-PCR, performed by Quintiles/Expression Analysis, Durham, NC)89. Standard TaqManTM Assays (Applied Biosystems/ThermoFisher Scientific, Foster City, CA) were used to assess the expression of 93 genes selected based on their selectivity and sensitivity to important hepatic receptors known to be modulated by environmental chemicals; importance in human hepatocyte functionality; and hepatotoxicity. […]
On to `COC(=O)c1ccc(O)cc1`, for which the result was inactive. Turning to `Cc1oc(-c2ccccc2)nc1CCOc1cccc2c1ccn2CCC(=O)O`, the AC50 was 50 µM (active). With `CC(=O)Oc1ccccc1C(=O)O`, the result was inactive. On the same count and under the same terms, in the case of `Nc1nc(N)c2nc(CNc3ccc(C(=O)N[C@@H](CCC(=O)O)C(=O)O)cc3)cnc2n1` it was “inactive”; in that of `CCc1c(C(=O)NN2CCCCC2)nn(-c2ccc(Cl)cc2Cl)c1-c1ccc(Br)cc1`, “inactive”. Still for that read-out and setting: the value for `CC1=C(/C=C/C(C)=C/C=C/C(C)=C/CO)C(C)(C)CCC1` was “inactive”; that for `CCCCCC(=O)O` was “inactive”. As for `CCCCCCCCCCO`, the compound was classed as inactive. Turning to `Cc1cc(NC(=O)C(=O)O)cc(C)c1Oc1ccc(O)c2c1CCC2`, the call was inactive.

As for `Cc1ccc(C)c(C)c1`, the compound was called inactive. Regarding `C[C@]12C=CC(=O)C=C1CC[C@@H]1[C@@H]2C(=O)C[C@@]2(C)[C@H]1CC[C@]2(O)C(=O)CO`, the AC50 was 12.3 µM (active). On to `Cc1c(C(=O)O)c(O)cc2c1C(=O)c1c(O)c([C@@H]3O[C@H](CO)[C@@H](O)[C@H](O)[C@H]3O)c(O)c(O)c1C2=O`, for which the result was inactive. As for `NC(=O)Cn1c(=O)cc(CCN2CCN(c3nccc4sccc34)CC2)c2ccc(F)cc21`, the compound was called inactive.

In the case of `NCCO`, the outcome was inactive. In the case of `CC1(C)NC(=O)NC1=O`, the compound was called inactive.

Take `Oc1ccc2ccccc2c1N=Nc1ccccc1`: the AC50 is 9.92 µM (active).

For `Cc1ccc2ncccc2c1`, the compound was called inactive. Regarding `Cc1cccc(Nc2cc(Cl)nc(SCC(=O)O)n2)c1C`, the outcome was inactive.

As for `Cc1ccccc1Cl`, the compound was called inactive. For the compound `CC(C)(C)c1cc(O)c(C(C)(C)C)cc1O`, the call was inactive. As for `Nc1ccc(S(=O)(=O)c2ccc(N)cc2)cc1`, the compound was called inactive. Consider `Oc1ccc2c(c1)OC[C@@H](N1CCC(O)(c3ccc(F)cc3)CC1)[C@H]2O`, for which the result was inactive. On the same count and under the same terms, in the case of `CC1(C)CC(N=C=O)CC(C)(CN=C=O)C1` (stereo not given) it was “inactive”; in that of `Cc1ccc(C(C)C)c(O)c1`, “inactive”; in that of `CC=Cc1ccc(O)c(OC)c1`, “inactive”. Same read-out and setting: in the case of `CCCCN(CCCC)CCCC` it was “inactive”. `Cc1cc(=O)[nH]c(=S)[nH]1`: the outcome was inactive. On to `CCOC(=O)CCC(=O)OCC`, for which the outcome was inactive.

Take `CC(=O)OC/C=C(\C)CCC=C(C)C`: the outcome was inactive. Regarding `COc1cc(-c2nc(NC(=O)c3cc4cc(C)cc(C)c4n3CC(=O)O)sc2CCC2CCCCC2)c(OC)cc1Cl`, the AC50 is 18.4 µM (active). For `CCCCc1ccc2c(n1)[C@@H](c1ccc(OC)cc1C[C@H](C)C(=O)O)[C@H](C(=O)O)[C@H]2c1ccc2c(c1)OCO2`, the outcome was inactive. On the same count and under the same terms, the value for `Cc1nc(C)nc(N2C[C@@H](C)N(c3ccnc([C@@H](C)O)n3)[C@@H](C)C2)n1` was “inactive”; that for `CCCCCCCCCCCCCO` was “inactive”.

In the case of `Cc1cccc(C)c1O`, the result was inactive.

`CCCCCCCCCCCCCCCCCC(=O)O`: the result was inactive.

In the case of `CCCCCCCCCCCCCCCC`, the compound was called inactive. As for `c1cc(-c2ccncc2)ccn1`, the call was inactive.

As to `O=C(O)CCCCC(=O)O`, the compound was called inactive. For the compound `FC(F)(F)C(F)(F)C(F)(F)C(F)(F)C(F)(F)C(F)(F)CCI`, the outcome was inactive.

Consider `CC(C)c1ccc(C(=O)N=C(N)N)cc1S(C)(=O)=O`, for which the AC50 is 0.493 µM (active).
